Pf Dd2 growth: inhibitors of Plasmodium falciparum Dd2 growth; 120,000 compounds, 4.3% hits; P. falciparum Dd2 growth, SYBR Green, 72 h; Potency, µM (doses to about 28.9 µM), for inactives: at the top dose activity, negative = inhibition, hits mostly inhibitors; active means well fitted inhibition curve with a large enough effect;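 further: plate controls were DMSO vehicle for no effect and reference drug for full effect; nearly all actives have a fitted effect of over 65% in size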
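Infected erythrocytes (Dd2, 0.3% parasitemia, 2.5% hematocrit final) are added to compound in RPMI-1640/Albumax II medium, grown 72 h at 37C in low oxygen, then lysed with saponin/Triton-X containing SYBR Green and read by fluorescence.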
Active calls of the source: *; i = inactive; [ ] = another dose, or the depositor's remark. Shown is part of a subset that was picked to be rich in hits. Potency means the concentration at half of the fitted maximal effect.

SMILES	Pf Dd2 growth
COc1ccc(CCC(=O)N2CCC(Cc3nc(-c4ccccc4)no3)CC2)cc1	-22%
CCOc1ccc(N(CC)C(=O)c2nn(-c3ccc(OC)cc3)c(=O)c3c2c2ccccc2n3C)cc1	4µM*
CN1CCCCCCN(C(=O)NC2CCCCC2)[C@H]2CCC[C@H]2C1=O	i
Cc1nc2ccc(C(=O)N3CCCn4nc(CO)cc4C3)cc2o1	0%
Cc1ccc(Cl)cc1N1CCN(C(c2ccc(F)cc2)c2nnc(-c3ccccc3)o2)CC1 (stereo not drawn)	7.9µM*
Cn1cnc(S(=O)(=O)N2CCCCC2c2nc(-c3ccncc3)n[nH]2)c1 (stereo not drawn)	6%
COc1ccc(C2C=C(c3ccccc3)Nc3nc(NC(=O)c4cccc([N+](=O)[O-])c4)nn32)cc1 (stereo not drawn)	8.9µM*
COCCCNC(=O)N1CCCC(c2nc(C(C)C)no2)CCNC(=O)CC1 (stereo not drawn)	7%
CCOC(=O)c1c(C)[nH]c(C)c1S(=O)(=O)N(C)CC(=O)Nc1cc(Cl)ccc1OC	10µM*
COc1ccc(N2CCN(C(=O)c3noc4c3CCCCC4)CC2)cc1	49%
Cc1cccc(C(=O)N[C@H]2CN(CCS(C)(=O)=O)C[C@@H]2C(C)C)c1	-17%
COc1ccccc1OCc1nc2c(n1Cc1ccccc1)C(=O)N(Cc1ccccc1F)CCN2	i
CCOc1ccccc1NC(=O)c1c(NC(=O)COc2ccccc2)sc2c1CCCC2	54%
CCNC(=O)CCc1c(C)nn(-c2ccccc2)c1Oc1ccccc1F	i
CC(C)CC(=O)N[C@H](C)c1onc(-c2ccc(F)cc2)c1C(=O)O	-10%[44.1 µM]
COc1ccc(CNCCN2CCCC2)cc1	-9%[44.1 µM]
CC(C)c1ccc(NC(=O)c2ccc(F)c(S(=O)(=O)N3CCCC3)c2)cc1	-24%
CNC(=O)[C@@H]1CN(C(=O)Cn2nc(C(F)(F)F)cc2C)C[C@H]1c1n[nH]c(C)n1	25%
COc1cc(=O)n2c(c1C(=O)Nc1cccc(C)c1C)CCCC2	27%
OC1(c2csc(CN3CCc4ccccc4C3)n2)CCN(C2CCC2)CC1	10µM*
C[C@@H](NC(=O)c1ccc(F)cc1)c1onc(-c2ccccc2)c1C(=O)O	-8%[44.1 µM]
COc1ccc(CCC(=O)N2c3ccccc3CC2c2nc(C3CC3)no2)cc1 (stereo not drawn)	i[5.79 µM]
O=C(NCc1ccc(F)cc1)C1CCc2nnc(C3CCN(C(=O)C4CC4)CC3)n21 (stereo not drawn)	31%
O=C1NC2(CCN(C(=O)c3ccccc3)C2)N=C1c1cccnc1 (stereo not drawn)	17%[44.1 µM]
COC(=O)[C@H]1CN(C(=O)c2ccc(N(C)C)cc2)CCN1S(C)(=O)=O	0%[44.1 µM]
SMILES	Pf Dd2 growth
COC1C(=O)N(c2cccc(F)c2)C12CCN(C(=O)C(C)C)CC2 (stereo not drawn)	-11%
O=C(Cc1ccccc1Cl)N1CCN(c2cc(-c3cccs3)[nH]n2)CC1	i
COCCn1c(=O)n([C@H]2CCCN(C(=O)c3cc(C)nn3C)C2)c2ncccc21	-8%
O=C(C[C@@H]1CCNC[C@@H]1Cc1cc(CSc2ccccc2)on1)NCc1cccnc1	i
CC(=O)N1CCC(C(=O)N2CC(c3nc(CCOc4cccc(C)c4)no3)C2)CC1	17%
CCOc1ccc(CNC(=O)c2cnc(SC)nc2CC)cc1	i[5.79 µM]
CCCn1cc(NC(=O)C[C@H]2NC(=O)c3ccccc3NC2=O)c(C)n1	-11%
COCCN1C(=O)CCc2cc(NC(=O)c3ccc(OC(F)(F)F)cc3)ccc21	-14%
Cc1ncc2c(c1CNC(=O)c1cccc(N3CCOCC3)c1)CCNC2	3%
Cc1ccc2nc(CO[C@H]3CN(Cc4cn(C)c5ccccc45)C[C@H]3F)[nH]c2c1	-14%[44.1 µM]
CNC(=O)[C@@H]1CN(C(=O)Cc2ccccc2Br)C[C@H]1CO	1%
O=C(Nc1cccc(Cl)c1Cl)N1CCC2(CC1)SCC(=O)N2Cc1ccco1	i
C1CC(c2noc(C34CC5CC(CC(C5)C3)C4)n2)CO1 (stereo not drawn)	-19%
O=C(O)CC1(CC(=O)N[C@H]2CO[C@H]3[C@@H]2OC[C@H]3O)CCCC1	-17%[44.1 µM]
Cc1ccc(NC(=O)Cn2cccc2-c2nc(-c3ccc(F)cc3)no2)cc1F	-3%
CCC(NCc1c(C(=O)N2CCCCCC2)nc2cc(C)ccn12)c1ccc(C)cc1 (stereo not drawn)	10µM*
Cn1cc(C(=O)N2CCN(c3cccc(Cl)c3)CC2)c(=O)c2cc(S(=O)(=O)N3CCCC3)ccc21	11%
Cc1ccc(NC(=O)N2CCC(Cc3nncn3Cc3ccccc3)C2)cc1C (stereo not drawn)	-6%
O=C([C@@H]1C[C@H](Oc2ccccc2)CN1C(=O)Cc1c[nH]c2ccccc12)N1CCOCC1	-22%
CCc1ccc(CNC(=O)CCC2CCN(C(=O)c3ccccc3)CC2)cc1	i
CCCCN(C)CCNC(=O)C1CCN(c2nc3ccc(CC)cc3s2)CC1	10µM*
O=C1Nc2ccccc2CC12CCN(Cc1cccnc1)C2 (stereo not drawn)	-30%[44.1 µM]
Cc1cccc(-n2c(-c3ccco3)nc3c(cnn3-c3ccc(F)cc3)c2=O)c1	i
COc1cc(-c2nc(-c3ccccc3)c(-c3ccc(Br)cc3)[nH]2)cc(OC)c1O	1.4µM*
Cc1cccc(CN2C[C@@H](C(=O)O)C[C@H](C(=O)N3CCN(C)CC3)C2)n1	-6%
SMILES	Pf Dd2 growth
COc1ccc(-c2nc(-c3ccccc3)c(-c3ccccc3)[nH]2)cc1Br	-2%
CCS(=O)(=O)Nc1ccc(C2(C(=O)NCc3ccc(F)cc3F)CCCCC2)cc1	i
CC1(C(=O)O)CCN(C(=O)c2ccc3c(c2)OC(F)(F)O3)CC1	34%
O=C([C@@H]1C[C@H](Oc2cccnc2)CN1C(=O)CCc1ccccc1)N1CCOCC1	-6%
O=C(CCN1CCCCO1)NC1CCCc2nc(-c3ccccc3)ncc21 (stereo not drawn)	-2%
Cc1cccc(C)c1-c1nnc2ccc(C(=O)NC3CC3)cn12	23%
COc1ccc(N2CC(NC(=O)COc3cccc(C)c3)CC2=O)cc1OC (stereo not drawn)	6%
COc1ccc(-c2cc(C(=O)NCC(C)C)c3c(C4CCCN4)nn(C)c3n2)cc1 (stereo not drawn)	4µM*
CC(C)CCN1CCNC(=O)C1CC(=O)N(C)Cc1nncn1C(C)C (stereo not drawn)	-8%
COc1ccc(-c2cc(C[C@@H]3CC[C@H](O)[C@@H](CNC(=O)N4CCOCC4)O3)no2)cc1	i
C[C@H]1CCCN1C(=O)c1nnc(COc2ccccc2)n1-c1ccccc1	-13%[44.1 µM]
COCCCNC(=O)c1c(OCC(C)C)cc(=O)n2c1CCCCC2	40%
Oc1ccc(-c2nc(C3CC3)nc3c2CCN(Cc2ccc(F)cc2)CC3)cc1	4µM*
COc1cccc(CN2CCC3(Cc4ccccc4NC3=O)C2)c1 (stereo not drawn)	-4%[44.1 µM]
COCCNc1ccc(-c2noc([C@@H]3CCCN3Cc3cc(OC)c(OC)c(OC)c3)n2)cn1	8.9µM*
CN1CCN(Cc2nc(C3(O)CCN(C4CCCC4)CC3)cs2)CC1	4%[44.1 µM]
Cc1ccc(NC(=O)c2c(C)oc3ccc(O)c(CN4CCCCCC4)c23)cc1	0.63µM*
O=C1[C@@H]2C[C@@H](CN2Cc2ccc(Cl)cc2)Oc2ccccc2N1CC1CC1	13µM*
COc1ccc(NC(=O)c2c(NCc3ccc(OC)c(OC)c3OC)sc3c2CCC3)c(OC)c1	10µM*
CC(C)C[C@@H]1N[C@H](C(=O)NC2CCCC2)Cc2cn(Cc3nccn3C)c3cccc1c23	-5%[44.1 µM]
CCc1nc2c(c(-c3ccc(OC)cc3)n1)CCN(C(=O)c1ccccc1OC)CC2	-10%
CCOc1ccccc1CN1CCC2(CCN(Cc3ccsc3)CC2)Oc2ccccc21	10µM*

Bioassay records (PubChem BioAssay)
